# From PubChem
# Only some compounds are listed: those with a hit (about 1.8% of all), similar ones and a draw of the others.
# IkB sig inh – inhibitors of IkB signaling in ABC-DLBCL cells. actives 0.04% (n = 110,000). ABC-DLBCL IkBa-CBG/CBR dual luciferase ratio, 4 h; response scale: scaled: untreated 0%, proteasome inhibitor 100%. Potency, µM (series often up to 57.1 µM), inactives show top-dose IkBa stabilization activation. AID 445; active means well fitted curve in the direction sought with a large enough effect in the signal ratio, not every such curve was filed as active; inconclusive means small, poorly fitted or top-dose-only effect, or a change in a side signal; the % refers to the signal ratio;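 further: the direction sought is a rising ratio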
#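 Curves were fitted separately to fusion (green), unfused (red) and ratio luminescence, then classed by r2, magnitude and activity. Cells: OCI-Ly3, 4 h compound plus doxycycline at 37C; 10 uM MG-132 defined full response.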
# p53ts 32C tox – cytotoxicity in p53ts cells at permissive temperature; actives 0.93% (n = 130,000); AID 924; Potency, µM (doses to about 46.1 µM), for the others: top-dose activity change, negative = cytotoxicity, actives largely listed as cytotoxic; H1299-p53A138V at 32C, ATP luminescence viability, 24 h;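 further: 0% = DMSO and -100% = full killing by reference compound; nearly all actives have a fitted effect of over 55% in size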
#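 Cells: H1299 p53ts (A138V), 600/well, pre-incubated 16–30 h at 37C. Cpd up to 46 uM, 24 h, 32C. Readout: ATPlite luminescence, 20 min RT. Normalization: DMSO vs tamoxifen 100 uM. AC50 by Hill equation.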
# Peg3 imprint – genomic imprint erasure induction | mouse ES Peg3-LacZ reporter, beta-gal luminescence, 40 h | actives 0.02% (n = 110,000) | Potency, µM (highest dose often 60.7 µM), for the others: at the highest dose activity change, positive = activation, usual class: activators
#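 Imprint erasure is scored as LacZ activity from the silenced maternal Peg3 allele in feeder-free female ES cells cultured 40 h with LIF. Luminescence is normalized to in-plate negative controls and fitted to the Hill equation.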
# p53ts 39C kill – cytotoxicity in p53ts cells at nonpermissive temperature. Potency, µM (series often up to 46.1 µM), for the others: at the top dose activity change, negative = cell killing, usual class: cytotoxic. H1299-p53A138V viability at 39C, ATP luminescence, 24 h. actives 1.5% (n = 130,000); further: on the % scale 0 is the no-effect control and ±100 the full control effect; nearly all actives have a fitted effect of over 55% in size
# * marks the source's active call; other numbers are inactive results; ? = inconclusive; nt = not tested or not shown; ! = not confirmed by another sample; [ ] = another dose, or the depositor's remark. Unless noted, the call rests on the fitted dose curve; in most records, active means well fitted curve in the direction sought with a large enough effect; inconclusive means small, poorly fitted or top-dose-only effect, or another doubt; inactive means no such curve, though single readings can be large; an effect the other way counts as inactive or inconclusive. Potency means the concentration at half of the fitted maximal effect.
SMILES,IkB sig inh,p53ts 32C tox,Peg3 imprint,p53ts 39C kill
COc1ccc(NC(=O)c2ccc(-c3ccc(-c4noc(C)n4)cc3C)cc2)cc1N1CCN(C)CC1,?,?,-30.6%,20µM*
O=C(CCN1C(=O)c2ccccc2C1=O)Nc1ccc(-c2cn3ccsc3n2)cc1,-0.7%,-15.4%,-51.9%,?
O=C(Oc1ccc(Cl)cc1)c1cc(-c2ccc3c(c2)OCCO3)on1,1.0%,-14.9%,-12.9%[10.9 µM],?
CC(=O)[C@]1(O)CCC2C3C=C(Cl)C4=CC(=O)C5CC5[C@@]4(C)C3CC[C@]21C (stereo partly drawn),nt,9.9%,1.4%,-5.5%
Cc1ccc(-n2ncc3c(N4CCCCCC4)ncnc32)cc1,1.9%,3.16µM*,-45.6%[10.9 µM],2.51µM*
O=C(Nc1ccc(Br)cc1)c1ccc(F)c(S(=O)(=O)NC2CCCCCC2)c1,?,?,-25.2%[10.9 µM],12.6µM*
CCOC(=O)c1[nH]c(C)c(CCC(=O)NCc2ccccc2Cl)c1C,-1.7%,3.4%,-10.0%[10.9 µM],-7.1%
COc1ccc(OC)c(NC(=O)Cn2cnc3onc(-c4ccc(Cl)cc4)c3c2=O)c1,?,-3.2%,-12.7%[10.9 µM],-13.7%
C[C@H]1[C@H](C)CC[C@]2(C(=O)O)CC[C@]3(C)C(=CC[C@@H]4[C@]5(C)C[C@H](O)[C@@H](O)[C@@](C)(CO)[C@@H]5[C@H](O)C[C@@]43C)[C@H]12,-0.1%[11.4 µM],8.9%[9.22 µM],nt,5.3%[9.22 µM]
CCS(=O)(=O)c1ncc(Cl)c(C(=O)N2CCN(c3cccc(Cl)c3)CC2)n1,?,12.6µM*,-37.5%[10.9 µM],2.51µM*
CCCCS(=O)(=O)c1oc(-c2cccs2)nc1S(=O)(=O)c1ccc(F)cc1,?,20µM*,-37.8%[10.9 µM],3.16µM*
COc1ccc(-c2cn3c4c(sc3n2)CCCC4)cc1,1.6%,6.31µM*,-54.2%,5.01µM*
CCOc1ccc2nc(N3CCCC(C(=O)NCCCOC)C3)sc2c1 (stereo not drawn),-0.8%,?,14.2%[10.9 µM],10µM*
Clc1ccc(-c2nc3nc4ccccc4nc3n2Cc2ccco2)cc1,?,-5.1%,2.1%,-1.5%
O=c1cc(-c2ccccc2O)oc2ccc3ccccc3c12,20.1%[11.4 µM],2.51µM*,-96.8%,2µM*
CCc1ccc(NC(=O)c2ccc3c(=O)n4nc(Nc5ccccc5C)sc4nc3c2)cc1,?,12.6µM*,5.3%[10.9 µM],?
Cc1cc(C2N=C(N)Nc3nc4ccccc4n32)c(C)n1-c1ccccc1Cl (stereo not drawn),0.9%,-16.4%,-41.9%,-9.4%
Cc1cc(S(=O)(=O)Nc2ccccc2C(=O)O)ccc1F,nt,2.0%,nt,-3.0%
Cc1cc(C)cc(N2CCn3c2nc2c3c(=O)n(Cc3c(F)cccc3Cl)c(=O)n2C)c1,2.0%,-4.4%,-7.2%[10.9 µM],-19.4%
O=C(CSc1nc2c(oc3ccccc32)c(=O)[nH]1)Nc1cccc(Cl)c1,?,10µM*,12.6%[10.9 µM],7.94µM*
CCN(CC)c1ccc2cc(-c3nc4ccccc4[nH]3)c(=O)oc2c1,0.1%,0.316µM*,-59.4%,0.398µM*
Cc1cccc(/C=C(\c2nc3ccccc3[nH]2)S(=O)(=O)c2ccccc2)c1,nt,4.47µM*,nt,4.47µM*
O=S(=O)(c1ccccc1)c1nc(-c2ccc(F)cc2)oc1N1CCCCCC1,?,4.9%,-21.1%[10.9 µM],11.5%
CN(C)c1ccc(-c2nc3ccccc3n2C)cc1,?,1.58µM*,-91.9%,0.794µM*
O=C(Cn1ncc2c(=O)oc3ccccc3c21)Nc1cc(F)ccc1F,1.5%,2.9%,?,6.31µM*
SMILES,IkB sig inh,p53ts 32C tox,Peg3 imprint,p53ts 39C kill
CCn1c(CC2C(=O)N(C)c3ccc(Br)cc32)nc2ccccc2c1=O (stereo not drawn),3.1%,10.3%,-21.6%[10.9 µM],-29.3%
CCCN1CC(CSC)C[C@H]2c3cccc4[nH]cc(c34)C[C@H]21 (stereo partly drawn),nt,-2.8%,-12.1%,-17.3%
Cc1ccccc1C(=O)Nc1cccc(N)c1,5.2%,-1.1%,-18.7%,1.8%
Nc1nc(N)c2nc(-c3ccccc3)c(N)nc2n1,?,12.6µM*!,-9.8%,-6.9%
Cn1c(NC(=O)c2cc(-c3ccc4c(c3)OCO4)nc3ccccc23)cc(=O)n(C)c1=O,0.5%,15.8µM*,-10.3%,12.6µM*
Cc1ccc(CNC(=O)c2ccc(Cn3c(=O)c4ccccc4n(CC(=O)Nc4c(C)cc(C)cc4C)c3=O)cc2)cc1,19.0%,15.8µM*,-36.0%[10.9 µM],-29.2%
Cc1oc(-c2ccc3c(c2)OCCO3)cc1C(=O)O,?,20µM*,-93.6%,?
